# Source: PubChem BioAssay (National Center for Advancing Translational Sciences (NCATS))
# Pf growth 48h: P. falciparum growth inhibition at 48 hours (one generation) | P. falciparum luciferase growth in erythrocytes, 48 h | Potency, µM (top dose mostly 28.7 µM), usual class: inhibitors | 310,000 compounds, 5.9% hits
#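 In quantitative HTS format, infected erythrocytes bearing luciferase-reporter parasites were treated for a single generation at 37 C. Luminescence after adding detection reagent served as the growth measure.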
# Shiga inhibitor: blocks Shiga toxin action in Vero cells; Vero cells, Shiga toxin protein synthesis inhibition reporter; inhibition, % at 38.7 µM; 290,000 compounds, 9.2% hits; in the data active = inhibition mostly above about 28%, no sharp cut-off; inactive = mostly below about 43%
# HCV inhibitor: HCV inhibition; Huh7.5.1 HCVcc-Cre infection, luciferase reporter, 44 h; Potency, µM (series often up to 41.8 µM), most hits filed as inhibitors; 340,000 compounds, 3.4% hits; AID 651820
#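 Cells (1,000/well) were plated 4 h before compound, then infected with HCVcc-Cre virus (~0.5 moi). After 44 h further culture, infection was read as luciferase luminescence following a 15 min substrate incubation at room temperature.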
# CHX counter: counter-screen for Shiga toxin inhibitors: cycloheximide protein synthesis inhibition. cell reporter, cycloheximide protein synthesis inhibition counterscreen. max response, %. 300,000 compounds, 12% hits. AID 2314; in the data active = max response mostly above about 13%, no sharp cut-off; inactive = mostly below about 14%; also: read at 38.3 µM for the half of the compounds with a filed dose
# AMA1 RON2 block: disrupts binding of P. falciparum AMA1 to RON2; 360,000 compounds, 0.2% hits; Potency, µM (series often up to 58.2 µM), hits mostly inhibitors; AID 720542; AlphaScreen AMA1-biotinylated RON2 peptide binding; also: nearly all actives have a fitted effect of over 45% in size
#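 AMA1 (3D7) with his tag at 25 nM final met compounds first, then biotinylated RON2 peptide at 25 nM; detection used donor plus acceptor beads, 10 µg/mL apiece, read by AlphaScreen after 30 min at room temperature.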
# Pf growth 96h: P. falciparum growth inhibition at 96 hour, primary screen for plastid delayed-death inhibitors. P. falciparum luciferase reporter growth, 96 h. Potency, µM (titrated, usually from 28.7 µM), most hits filed as inhibitors. 320,000 compounds, 6.9% hits
#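 Plates of compound plus infected erythrocytes (2% hematocrit, 0.05% parasitemia final) incubate 96 hours, 37 C, 5% CO2. Detection reagent added; reduced luminescence from the parasites' luciferase reporter flags inhibition.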
# A number is an active result; - = inactive; ? = inconclusive; . = not tested or not shown; ! = not confirmed by another sample; [ ] = dose if it differs, or a comment. Most compounds without a hit are left out; they make up all but 21% or so of the library. Unless noted, calls follow the shape of the dose curve; as a rule, active = well fitted curve in the direction sought with a large enough effect; inconclusive = small, poorly fitted or top-dose-only effect, or another doubt; inactive = no such curve, though single readings can be large; an effect the other way counts as inactive or inconclusive.
SMILES,Pf growth 48h,Shiga inhibitor,HCV inhibitor,CHX counter,AMA1 RON2 block,Pf growth 96h
O=C(Nc1ccn(Cc2ccccc2F)n1)c1ccc(COc2cc(Cl)ccc2Cl)o1,?,-,?,-,-,?
OCCN1CCN(c2ncnc3c2sc2nc(N4CCOCC4)c4c(c23)CCC4)CC1,13µM,-,11µM,-,-,-
O=S(OCCN1CCOCC1)C(c1ccccc1)c1ccccc1 (configuration not stated),.,.,-,.,-,.
O=C(Nc1ccc2c(c1)OCCO2)C1c2ccccc2OCC(=O)N1Cc1ccccc1 (configuration not stated),.,.,.,.,-,.
FC(F)(F)Oc1ccc(NC(=S)Nc2ccc(OC(F)(F)F)cc2)cc1,?,-,?,-,-,?
c1ccc2c(c1)Cn1c-2nc2ccccc21,-,62,?,32,-,-
O=C(NCCc1cccc(Cl)c1)c1cccc([N+](=O)[O-])c1,-,-,-,21.5,-,-
CC(C)(C)[C@H]1C=C(C(N)=O)O[C@@H](OCCCCO)C1,-,-,-,-,-,-
O=C(CSc1nccn1Cc1ccccc1)NC1CCCC1,-,-,-,25,-,-
COc1cccc(C(=O)CN2C(=O)C(C)(C)Oc3ccc(C(=O)N4CCCCCC4)cc32)c1,?,-,-,31,-,.
O=C(NNC(=S)Nc1ccc(Br)cc1)c1cccnc1,-,-,-,18,-,-
Cn1c(=O)n(CC(=O)Nc2ccc(F)cc2)c2ccccc21,-,-,-,-,-,-
Clc1ccccc1OCc1nc(-c2ccc(Br)o2)no1,.,70,-,54,-,-
Cc1cccc2sc(NNC(=O)C3COc4ccccc4O3)nc12 (configuration not stated),-,-,-[8.37 µM],-,-,-
COc1cc(/C(O)=C(\C#N)c2nc3ccccc3[nH]2)cc(OC)c1OC,?,-,-,-,-,15µM
CC(=O)N1CCOc2ccc(S(=O)(=O)NCCc3ccc(Cl)cc3)cc21,-,-,?,-,-,-
COc1ccc(C)cc1NC(=O)C1CCN(S(=O)(=O)c2ccc3c(c2)C(C)(C)C(=O)N3C)CC1,?,-,-,-,-,-
CCn1c(SCC(=O)N2CCCc3ccccc32)nc2ccccc2c1=O,?,-,5µM,-,-,-
CCn1cc(C(=O)NCc2ccccc2OC)c(=O)c2cc(S(=O)(=O)N(C)C)ccc21,?,-,14µM,-,-,10µM
CC(=O)Nc1cc[n+](CC(=O)c2ccc(Cl)cc2)cc1,?,-,?,-,-,9.3µM
Oc1ccc(-c2csc(Nc3ncccn3)n2)cc1,-,122,-,39,-,4.1µM
COc1cccc(NC(=O)CSc2nc3ccccc3nc2N2CCOCC2)c1,-,-,?,23.9!,-,?
CCCS(=O)(=O)NCCc1cc2ccc(C)cc2[nH]c1=O,-,28,-,12,-,-
CCOC(=O)C1=C(C)N=C2SC(C)C(=O)N2C1c1ccccc1 (configuration not stated),?,-,-,-,-,-
Cc1ccc(S(=O)(=O)N(C)C)cc1NC(=O)COC(=O)/C=C/c1ccc(F)cc1,-,.,-,.,-,-
SMILES,Pf growth 48h,Shiga inhibitor,HCV inhibitor,CHX counter,AMA1 RON2 block,Pf growth 96h
Fc1ccc(NC(=S)Nc2cc(-c3ccccc3)[nH]n2)cc1Cl,10µM,-,?,-,-,-
Cc1cccc(-n2ncc3c2CCCC3NC(=O)C2=CC(=O)CC(C)(C)O2)c1C (configuration not stated),-,-,7.1µM,-,-,-
O=C(NC(=S)NCc1cccnc1)c1ccc([N+](=O)[O-])cc1,?,-,-,-,-,-
Cc1n[nH]c(=O)c2c(NC(=O)CSc3nc4ccccc4c(=O)n3C(C)C)oc(C)c12,-,-,?,-,-,-
COc1ccc(Cl)cc1NC(=S)NC(=O)c1ccco1,-,.,?,.,-,-
Cc1c(CCN)ccc2c1[nH]c1ccccc12,10.4µM,-,-,17.4,-,?
Cc1cccc(C)c1OCc1cc(C(=O)NCc2ccc(Cl)s2)no1,-,-,-,18,-,10µM
COc1ccc(N=N/C(C(C)=O)=C(/C)O)cc1,-,-,-,-,-,-
CS(=O)(=O)N(CC(=O)N/N=C/c1ccco1)c1ccccc1Br,-,-,-,-,-,-
Clc1cc(NCc2cccs2)ccc1N1CCOCC1,-,57,-,46,-,-
O=C(Cc1cccs1)N=Nc1c(O)[nH]c2ccccc12,?,85,-,56,?,?
COc1ccc(CCNC(=O)COC(=O)CCC(=O)c2ccc(F)cc2)cc1OC,-,-,-,-,-,?
O=C(NC(=S)Nc1nc2c(s1)CCCC2)c1ccccc1,-,95.2,?,58.0,-,-
C=CCCC(=O)N1C[C@H]2CON(C)[C@H]2C[C@H]1c1ccc(-n2ccnc2)cc1,.,.,.,.,-,.
CCCCC[C@H]1CN(Cc2ccc(OC)cc2)C(=O)[C@@H]1CC(=O)NCc1ccccc1,?,-,?,-,-,?
OCCN1CCN(c2cc(C(F)(F)F)nc3c(F)cccc23)CC1,?,-,-,-,-,-
COc1ccc(NC(=O)C[C@H]2C(=O)N(CCc3ccccc3)C[C@@H]2Cc2ccccc2)cc1,.,.,.,.,-,.
NS(=O)(=O)c1ccc(CCNC(=O)c2cccc([N+](=O)[O-])c2)cc1,-,-,-,-,-,-
CC(C)c1ccc(NC(=O)CCNC(=O)N2CC(=O)Nc3ccccc32)cc1,?,-,-,-,-,?
CCOC(=O)c1[nH]c(C(=O)O)c(CCC(=O)OC)c1C,-,-,-,-,-,12µM
CCCOC(=O)c1ccc(Oc2cn[nH]c2-c2ccc(O)cc2O)cc1,?,-,8.9µM,-,-,13µM
COc1ccc(N2CCSC2C(=O)NN)cc1 (configuration not stated),-,-,-,-,-,9.3µM
CCOc1ccc(S(=O)(=O)N2CCCCC2)cc1NC(=O)Cc1ccsc1,10.4µM,.,?,.,-[11.6 µM],11.7µM
Clc1ccc(-n2ncc3c(NCc4cccnc4)ncnc32)cc1Cl,-,-,?,34.3,-,-
Nc1nc(-c2c(Cl)cccc2Cl)no1,-,-,-,-,-,-
SMILES,Pf growth 48h,Shiga inhibitor,HCV inhibitor,CHX counter,AMA1 RON2 block,Pf growth 96h
COC(=O)[C@@]12C[C@@H](CC(=O)N3CCC(c4ccccc4)CC3)C(=O)N(Cc3ccco3)C1=CCC(C)(C)C2,.,.,.,.,-,.
CCOc1cc(Cl)c(CNCCCN2CCOCC2)cc1OC,-,.,-,-,-,?
COCCCNC(=S)N/N=C/c1ccccc1O,?,52.3,-,44.3,-,?
N=c1c2ccccc2nc2n1CCCCC2,.,.,.,.,-,.
CCOC(=O)c1cccc(NC(=O)C2CCCN(S(=O)(=O)c3c(C)nn(C)c3C)C2)c1 (configuration not stated),.,-,?,-,-,9.28µM
CN(C)C(=O)CSc1nnc(C23CC4CC(CC(C4)C2)C3)o1,-,-,-,15,-,.
